# Screening data: PubChem, several laboratories
# CHT PAM = allosteric activators of human choline transporter CHT | Q9GZV3 | CHT-expressing cells, membrane potential dye, choline EC20; hits give high values; LV-AA mutant CHT in HEK293 cells | B-score at 10 µM | 310,000 compounds, 0.49% hits;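 active = initial fluorescence not abnormally high and integrated response B-score, plate-corrected, over 3 SD above library mean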
# TMEM16A inh = blocks the mouse calcium-activated chloride channel TMEM16A | 310,000 compounds, 1.2% hits | Q8BHY3 | normalized B-score (activity score, 25-100; higher = stronger inhibition) at 10 µM | HEK293 TMEM16A/YFP iodide influx fluorescence, ionomycin;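 active = ratio plate-corrected score three or more library SD toward inhibition, starting fluorescence score within five deviations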;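 also: score derived from kinetic fluorescence span divided by baseline fluorescence per well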
# IDE act = IDE (human) activation, cell-based; P14735; HEK cells, FAbeta-B cleavage, fluorescence polarization; 0% vehicle, 100% cell-free pure enzyme wells; activation, % at 5.96 µM; 340,000 compounds, 0.073% hits; AID 493087;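 active = activation above the mean of all tested compounds plus 3 SD, set per screening campaign, cut at about 17% in these data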
# ANO1 activ = activators or potentiators of mouse TMEM16A chloride channel; Q8BHY3; HEK293 TMEM16A/YFP-H148Q/I152L, iodide quench fluorescence; hits give low values; B-score at 10 µM; 340,000 compounds, 0.3% hits;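 active = fluorescence-ratio B-score plate-corrected deviation score at least 3 library SD below zero, with starting fluorescence score within 5 deviations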;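 also: channel opened by trigger with iodide after compound preincubation; score built on the fluorescence ratio of max minus min over baseline; more negative score means more quench and so TMEM16A activation or potentiation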
# CHT block = human CHT choline transport inhibition. B-score at 10 µM. CHT-expressing cells, membrane potential dye, choline response; hits give low values. AID 488975. Q9GZV3. 310,000 compounds, 0.86% hits;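 active = B-score over 3 SD under the library average, and starting fluorescence ratio not unusually high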;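 also: choline stimulus applied at its EC90 after an EC20 pre-addition; B-score computed on integrated fluorescence ratio after choline addition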
# IDE inh = inhibitors of human insulin-degrading enzyme in cells; 320,000 compounds, 0.41% hits; HEK cells, FAbetaB cleavage, fluorescence polarization; AID 434962; inhibition, % at 5.59 µM; P14735;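 active = percent inhibition above the average of all tested compounds plus 3 SD, set per screening campaign, cut at about 16% in these data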;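 also: IDE supplied by intact live HEK cells; FP after avidin binding of uncleaved biotin substrate so inhibition keeps polarization high; 0% = DMSO wells and 100% = 60 µM reference IDE inhibitor Ii1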
# IDE cell inh cf = cellular human IDE inhibition, confirmation; shares compounds with IDE inh; HEK cells, FAbetaB cleavage, fluorescence polarization; inhibition, % at 5.59 µM; 1,200 compounds, 51% hits; AID 435028;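 active = mean inhibition across triplicate wells above the cutoff set by the earlier primary insulin-degrading enzyme screen, cut at about 16% in these data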;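 also: 0% = DMSO wells and 100% = 60 µM reference IDE inhibitor Ii1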
# HEK cytotox = kills HEK cells in IDE inhibitor counter-screen; shares compounds with IDE inh; HEK293 cytotoxicity, ATP luminescence; inhibition, % at 5.59 µM; 1,200 compounds, 28% hits; in the data active = inhibition above about 22%;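 also: 0% = vehicle wells and 100% = reference cytotoxic drug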
# Starred values were filed as active, the others as inactive; i = inactive; x = no result given. An excerpt weighted towards active compounds, which were near 2.7% of everything screened.
SMILES,CHT PAM,TMEM16A inh,IDE act,ANO1 activ,CHT block,IDE inh,others
N#C/C(=C\c1ccccn1)c1nc2ccccc2s1,i,i,-60.1,i,i,27.6*,IDE cell inh cf=46.1*;HEK cytotox=16.9
CC(C)(C)C(=O)Nc1sc(-c2ccccc2)cc1C(=O)O,i,i,2.8,i,i,4.6,
COc1ccc(/C=C(\C#N)C(=O)Nc2cc(C)c(Cl)cc2OC)cc1O,i,i,20.2*,i,i,-3.9,
Cn1c(CN2CCOCC2)nnc1SCC(=O)NCCc1ccccc1,i,i,-21.4,i,i,21.2*,IDE cell inh cf=11.8;HEK cytotox=6.1
COc1cc(/C=C(\C#N)c2nc3ccccc3[nH]2)cc(OC)c1O,i,i,-93.8,i,i,92.0*,IDE cell inh cf=25.9*;HEK cytotox=7.7
COCC(=O)N(C)c1nnc(-c2ccccn2)s1,i,i,7.9,i,i,-4.5,
CCC(C(=O)Nc1cccc(S(=O)(=O)N(C)c2ccccc2)c1)c1ccccc1 (configuration not stated),x,x,-3.8,i,x,1.9,
CCOC(=O)C1(CC2CC2)CCN(Cc2cn[nH]c2-c2ccccc2)CC1,i,i,3.7,i,i,0.4,
COc1cc(SSc2cc(OC)cc([N+](=O)[O-])c2N)c(N)c([N+](=O)[O-])c1,i,i,-26.9,i,i,21.2*,IDE cell inh cf=18.3*;HEK cytotox=24.4*
c1ccc(NC2=Nc3cccc4cccc2c34)cc1,i,i,4.1,i,i,-0.3,
COc1ccc(C(=O)Nc2ccccc2C(=O)NCCN2CCOCC2)cc1OC,i,i,3.8,i,i,-0.2,
Cc1ccc(NC(=O)CN2C(=O)NC3(CCCCC3)C2=O)cc1S(=O)(=O)N1CCOCC1,x,x,3.1,i,x,2.4,
Cc1cccc(C)c1OCC(=O)Nc1cccc(NC(=O)c2ccco2)c1,i,100*,-0.4,i,i,-0.1,
Oc1ccc(C[C@H]2CNC(=S)N2CC2CCCN2C[C@H](Cc2ccccc2)N2C[C@H](Cc3ccc(O)cc3)N(CCc3ccccc3)C2=S)cc1 (some centres not stated),x,x,0.3,x,x,x,
COc1ccc(/C=c2\s/c(=C/C(=O)c3ccc(C)cc3)[nH]c2=O)c(OC)c1,i,i,-67.2,i,i,88.3*,IDE cell inh cf=111.8*;HEK cytotox=11.8
N#C/C(=C(/O)C(Cl)c1ccccc1)c1nc2ccccc2s1 (configuration not stated),i,i,2.3,i,i,-7.2,
CCn1c(C)cc(/C=C2/SC(=S)N(CC(=O)O)C2=O)c1C,i,i,-33.6,i,i,39.6*,IDE cell inh cf=36.2*;HEK cytotox=4.6
Nc1c(SCCC(=O)O)ccc2c1C(=O)c1ccccc1C2=O,i,i,-3.4,-5.32*,i,16.8*,IDE cell inh cf=11.4;HEK cytotox=13.8
N#Cc1cccc(S(=O)(=O)N2CCN(c3ccnc4cc(Cl)ccc34)CC2)c1,i,i,-33.5,i,i,19.6*,IDE cell inh cf=8.0;HEK cytotox=17.3
NC(=S)N/N=C\c1ccc(-c2cccc(Cl)c2Cl)o1,i,i,-29.1,i,i,26.6*,IDE cell inh cf=3.2;HEK cytotox=28.5*
COc1ccc(OC)c(C2C(C(=O)c3ccco3)=C(O)C(=O)N2CC2CCCO2)c1 (configuration not stated),i,i,3.6,i,i,-2.1,
Cc1ccc(OCC(=O)NNc2c3ccccc3nc3ccccc23)cc1,i,i,8.1,i,i,-1.8,
CC(NC(=O)C1CCCC1)c1ccc(Br)cc1 (configuration not stated),i,i,5.2,i,i,-3.5,
CCOC(=O)N1CCN(S(=O)(=O)N2CCCC(C(=O)NC(C)c3ccccc3)C2)CC1 (configuration not stated),i,i,-0.9,i,i,18.3*,IDE cell inh cf=7.3;HEK cytotox=9.8
C=CCN(c1ccccc1OC)S(=O)(=O)c1cccc(C(=O)OCC(=O)c2c(N)n(C)c(=O)n(C)c2=O)c1,x,x,-0.3,i,x,x,
SMILES,CHT PAM,TMEM16A inh,IDE act,ANO1 activ,CHT block,IDE inh,others
COc1ccc2c(=O)c(Oc3ccc(C(=O)O)cc3)c(C(F)(F)F)oc2c1,i,i,1.3,i,i,17.6*,IDE cell inh cf=3.7;HEK cytotox=6.8
CCOC(=O)C1=CNS(=O)(=O)NC1c1ccc(OC(C)=O)cc1 (configuration not stated),x,x,2.0,x,x,x,
COCCn1nnnc1C(c1ccc(OC)cc1OC)N1CCN(c2ccccc2)CC1 (configuration not stated),i,i,-0.7,i,i,-8.7,
O=C1NC(=Nc2ccccc2Cl)S/C1=C\c1ccc(C(=O)O)cc1,i,i,0.2,i,i,-0.5,
COc1ccc(CCNC(=O)COC(=O)c2ccco2)cc1OC,i,i,4.8,i,i,-1.8,
CCc1ccc(OCC(=O)O/N=C(\N)c2cccnc2)cc1,i,i,x,i,i,16.5*,IDE cell inh cf=2.6;HEK cytotox=11.3
O=C1N/C(=N\S(=O)(=O)Cc2ccccc2)S/C1=C/c1cc([N+](=O)[O-])ccc1O,i,i,-46.2,i,i,39.7*,IDE cell inh cf=75.0*;HEK cytotox=9.2
CCOc1ccc(NC(=O)CSc2nc3[nH]ncc3c(=O)n2-c2ccccc2OC)cc1,i,i,-38.4,i,i,61.9*,IDE cell inh cf=8.1;HEK cytotox=7.2
CC(c1nccs1)N(C)C(=O)CCc1nnc(-c2ccc(-c3ccccc3)cc2)o1 (configuration not stated),i,i,-16.4,i,i,24.8*,IDE cell inh cf=3.6;HEK cytotox=17.0
O=C(NCC1CCCO1)c1cccc2c1C(=O)c1ccc(N3CCC(Cc4ccccc4)CC3)cc1S2(=O)=O (configuration not stated),x,x,-44.2,i,x,50.3*,IDE cell inh cf=83.0*;HEK cytotox=50.0*
Cc1sc2ncn(CC(=O)OC(C)C(=O)NC(C)(C)C)c(=O)c2c1C (configuration not stated),i,i,-0.9,x,i,6.2,
Cc1cccc(N2C(=O)c3cccc4c(N(C)CCO)ccc(c34)C2=O)c1,i,i,-72.2,i,i,79.3*,IDE cell inh cf=109.8*;HEK cytotox=13.4
O=C(Nc1cccc(-n2cnnn2)c1)c1cccc(Cl)c1,i,i,-10.7,i,i,18.3*,IDE cell inh cf=11.6;HEK cytotox=13.1
CC(NC(=O)c1ccc(N(C)C)c([N+](=O)[O-])c1)c1ccc(-n2ccnc2)cc1 (configuration not stated),i,i,-4.0,i,i,19.1*,IDE cell inh cf=8.0;HEK cytotox=11.6
Oc1cc(-n2cccn2)c(O)cc1-n1cccn1,i,i,-31.8,i,i,36.2*,IDE cell inh cf=7.1;HEK cytotox=38.9*
COc1ccc(-c2noc(CN(C)Cc3ccccc3)n2)c(OC)c1OC,i,i,8.0,i,i,x,
